Screen size: about 340,000 compounds; about 930 (0.27%) were called active.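 How the source made its calls: active means inhibition above the screen-wide average of all tested compounds plus 3 SD (cut at about 25% in these data); inactive means the rest.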 The full list was thinned out, with actives kept by preference.
Target: Platelet-activating factor acetylhydrolase IB subunit alpha1 (Homo sapiens) (UniProt Q15102)
Experiment: PAFAH1B3 enzyme inhibitors, primary screen, biochemical, fluorescence polarization, human (AID 492972);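 further: 0% = enzyme with DMSO only and 100% = wells lacking PAFAH1B3 protein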
Conditions: recombinant PAFAH1B3, FP-rhodamine probe, at 3.39 µM, stronger effect = higher value

Platelet-activating factor acetylhydrolase IB subunit alpha1 (Homo sapiens), sequence (Q15102 whole entry, looked up): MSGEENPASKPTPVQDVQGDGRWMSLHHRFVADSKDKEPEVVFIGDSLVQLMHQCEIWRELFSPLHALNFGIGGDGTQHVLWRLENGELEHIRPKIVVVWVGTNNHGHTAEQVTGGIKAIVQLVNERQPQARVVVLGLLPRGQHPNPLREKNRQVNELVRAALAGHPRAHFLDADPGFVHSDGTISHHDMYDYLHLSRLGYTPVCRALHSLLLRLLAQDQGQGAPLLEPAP

SMILES	inhibition
COc1cccc(Cn2cc(/C=N/NC(=O)c3cc(O)cc(O)c3)c3ccccc32)c1	37.5% (active)
CN(C)[C@@H]1C(=O)C(C(N)=O)=C(O)[C@@]2(O)C(=O)C3=C(O)c4c(O)ccc(Cl)c4[C@@H](O)[C@H]3C[C@@H]12	11% (inactive)
Cc1cc(NC(=O)CCC(=O)N(CC(=O)NCC2CCCO2)c2ccccc2)no1 (stereo not drawn)	-3.62% (inactive)
CNC(=S)N/N=C/c1cn(Cc2ccc(C)cc2)c2ccccc12	3.79% (inactive)
Cn1ncc2c(Nc3cccc4ccccc34)ncnc21	-1.17% (inactive)
CCCCNC(=O)N(O)C1N(/N=C/c2ccccc2O)C(=S)SC1(C)C (stereo not drawn)	-1.86% (inactive)
COc1ccc(NC(=O)ON=C2c3ccccc3-c3ccccc32)cc1	31.6% (active)
O=C1Nc2ccc([N+](=O)[O-])cc2C1=Nc1cccc(CO)c1	31.8% (active)
Cc1c(-c2ccccc2)n[nH]c1C(=O)N=Nc1c(O)[nH]c2ccccc12	-61.7% (inactive)
CCSC(C)CC1C/C(=N/O)c2c(C)noc2C1 (stereo not drawn)	4.48% (inactive)
O=P(c1ccc2c(c1)OCCO2)(N1CCOCC1)N1CCOCC1	6.13% (inactive)
Cn1ncc(Br)c1C(=O)NC1CCCC1	4.81% (inactive)
ON=C1/C(=N\O)CC2(C/C1=N/O)OCCO2	32.1% (active)
CN(C)C(=O)CCc1ccc2c3c([nH]c2c1)[C@]1(C)[C@@H](C(=O)N2CCOCC2)C[C@H](CC(=O)NCCc2ccccn2)C(=O)N1CC3	12.3% (inactive)
COCCNC(=O)c1snc2ccc(Cl)cc12	8.07% (inactive)
O=C(Nc1nnc(-c2ccc(F)cc2)s1)c1c(F)cccc1Cl	4.95% (inactive)
O=C(Oc1cccc(N2C(=O)C3C4c5ccccc5C(c5ccccc54)C3C2=O)c1)c1ccco1 (stereo not drawn)	12.6% (inactive)
CCCc1ccc(OCC(O)CN2CCN(C(=O)OCC)CC2)cc1 (stereo not drawn)	-2.88% (inactive)
CCC(CO)Oc1cc(NC(=O)c2cccc3ccccc23)c2ncn(C(C)C)c2c1 (stereo not drawn)	-4.73% (inactive)
COc1ccc(S(=O)(=O)N2CCOCC2)cc1NC(=O)Cc1coc2cc(C)ccc12	9.79% (inactive)

SMILES	inhibition
O=C(CCCC(=O)N(CC(=O)NC1CCCC1)Cc1ccccc1Cl)Nc1ccccn1	7.22% (inactive)
CN(CC(=O)NCc1ccc2c(c1)OCO2)CC(=O)Nc1ccc(F)c(F)c1F	7.36% (inactive)
N#Cc1c(-c2ccc(Cl)cc2)c2c([nH]c1=S)CCCC2	2.52% (inactive)
COc1ccc(CN(Cc2ccco2)S(=O)(=O)c2ccc(S(=O)(=O)N3CCCC3)cc2)cc1	4.29% (inactive)
Cc1nnc(SCCCn2c(N3CCCCC3)nc3c2c(=O)[nH]c(=O)n3C)s1	5.57% (inactive)
COc1cccc(C2CC(c3ccccc3)=NN2S(=O)(=O)c2ccccc2)c1OC (stereo not drawn)	0.58% (inactive)
COc1ccccc1N1CCN(c2nc(C)cc(=O)[nH]2)CC1	9.92% (inactive)
O=C(NCc1cccnc1)c1ccc(CS(=O)(=O)c2ccc(Br)cc2)o1	2.95% (inactive)
COc1ccc(C2=Nn3c(nnc3-c3ccccc3OC)SC2)cc1OC1CCCC1	38.3% (active)
COc1ccc(S(=O)(=O)/N=C2\C=C(NS(=O)(=O)c3ccccc3)C(=O)c3ccccc32)cc1	-2.66% (inactive)
CCC(=O)NCc1cc(-c2nn(C)c(=O)c3ccccc23)ccc1OC	-3.52% (inactive)
OC(c1ccccc1)C(CN1CCOCC1)c1ccccc1 (stereo not drawn)	0.69% (inactive)
COc1ccc(N2CCN(C3CCCCC3NS(=O)(=O)c3ccccc3)CC2)cc1 (stereo not drawn)	7.46% (inactive)
CC1CCN(CCCn2c(SCC(=O)NC3CCCC3)nc3ccccc3c2=O)CC1	6.29% (inactive)
Cc1cc(C)n(C(=O)CCNC(=O)c2ccccc2Cl)n1	-1.83% (inactive)
O=C(Nc1nnc(-c2ccccc2)o1)c1cccc(S(=O)(=O)N2CCOCC2)c1	4.84% (inactive)
O=C(Nc1ccc2ccccc2c1)Nc1ccc2snnc2c1	-10.5% (inactive)
Cc1cc(C(=O)N/N=C/c2ccc(O)c([N+](=O)[O-])c2)c(C)n1-c1ccc(F)cc1	9.16% (inactive)
CC(C)c1ccc(-c2nn[nH]n2)cc1	5.47% (inactive)
O=C(/C=C(O)/C=C/c1ccc(O)cc1)/C=C/c1ccc(O)cc1	36.6% (active)

SMILES	inhibition
O=C(NC1=CC(=O)c2ccccc2C1=O)c1ccccc1	28.6% (active)
COC(=O)C1=C(C)N(C)C(=O)NC1c1ccc([N+](=O)[O-])o1 (stereo not drawn)	0.98% (inactive)
Cc1c(-c2nn(C)c(=O)c3ccccc23)oc2ccc(F)cc2c1=O	37.7% (active)
Cc1ccc(S(=O)(=O)N2CCN(C(=O)Cc3sc(C)nc3-c3ccc(F)cc3)CC2)c(C)c1	4.17% (inactive)
CC(NC(=O)c1ccccc1)C(=O)Nc1ccccc1 (stereo not drawn)	3.87% (inactive)
COc1cccc(N(CC(=O)NCCSc2ccccn2)S(C)(=O)=O)c1	12.7% (inactive)
COc1cccc2c1C(=O)c1c(O)c3c(c(O)c1C2=O)CC(O)(C(C)=NNC(=O)c1ccc(Cl)c(Cl)c1)CC3OC1CC(N)C(O)C(C)O1 (stereo not drawn)	44.5% (active)
COc1cc(CNCCN(C)C)ccc1OCc1c(F)cccc1Cl	7.89% (inactive)
C[n+]1cccc(C(=O)O)c1	4.85% (inactive)
N#CCC(=O)N/N=C/c1cn(Cc2ccc3ccccc3c2)c2ccccc12	-0.94% (inactive)
Cc1nc(NC(CC(C)C)C(=O)O)c2nc(C)oc2n1 (stereo not drawn)	7.36% (inactive)
c1ccc(CC2CCN(c3nc4ccccc4n4cnnc34)CC2)cc1	-2.84% (inactive)
COc1ccc(N2CCN(C(=O)C3CCN(C(=O)c4ccccc4Cl)CC3)CC2)cc1	-0.01% (inactive)
O=C(COC(=O)c1cccnc1Cl)NC12CC3CC(CC(C3)C1)C2	16.2% (inactive)
O=C(c1cc2cc(Br)cc(Br)c2oc1=O)N1CCOCC1	0.41% (inactive)
O=C(COc1ccccc1)Nc1cc2c3c(c1)CC(=O)N3CCC2	3.19% (inactive)
S=C(NCCCc1ccccc1)Nc1ccc(Br)cc1	7.28% (inactive)
COc1ccc(N2CCN(C(=O)CN3C(=O)COc4ccccc43)CC2)cc1	3.49% (inactive)
